Reference: the supplement of paper PMC3545927
The list shows a part of the results. No count for the full screen is at hand.

Biological target: furin, P09958
Experiment: furin cleavage Z-score vs untreated control; higher = more cleavage, active = 3.5 or more, inactive = 1 or less, 8 variable residues between constant flanks
Method in brief: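 Peptides 8 residues long, fused to a cDNA oligonucleotide, were fixed to magnetic beads by the N-terminus and exposed to purified furin. The 0.01 ml reactions contained 50 mM HEPES pH 7.5 with CaCl2 and NaCl at 1:10 enzyme:substrate and ran 7.5, 15 or 30 min. For the cleavage Z-score, log counts of sequenced released DNA were compared with furin-free reactions, lowess-adjusted and scaled by median absolute deviation.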

furin, P09958, sequence (P09958 whole entry): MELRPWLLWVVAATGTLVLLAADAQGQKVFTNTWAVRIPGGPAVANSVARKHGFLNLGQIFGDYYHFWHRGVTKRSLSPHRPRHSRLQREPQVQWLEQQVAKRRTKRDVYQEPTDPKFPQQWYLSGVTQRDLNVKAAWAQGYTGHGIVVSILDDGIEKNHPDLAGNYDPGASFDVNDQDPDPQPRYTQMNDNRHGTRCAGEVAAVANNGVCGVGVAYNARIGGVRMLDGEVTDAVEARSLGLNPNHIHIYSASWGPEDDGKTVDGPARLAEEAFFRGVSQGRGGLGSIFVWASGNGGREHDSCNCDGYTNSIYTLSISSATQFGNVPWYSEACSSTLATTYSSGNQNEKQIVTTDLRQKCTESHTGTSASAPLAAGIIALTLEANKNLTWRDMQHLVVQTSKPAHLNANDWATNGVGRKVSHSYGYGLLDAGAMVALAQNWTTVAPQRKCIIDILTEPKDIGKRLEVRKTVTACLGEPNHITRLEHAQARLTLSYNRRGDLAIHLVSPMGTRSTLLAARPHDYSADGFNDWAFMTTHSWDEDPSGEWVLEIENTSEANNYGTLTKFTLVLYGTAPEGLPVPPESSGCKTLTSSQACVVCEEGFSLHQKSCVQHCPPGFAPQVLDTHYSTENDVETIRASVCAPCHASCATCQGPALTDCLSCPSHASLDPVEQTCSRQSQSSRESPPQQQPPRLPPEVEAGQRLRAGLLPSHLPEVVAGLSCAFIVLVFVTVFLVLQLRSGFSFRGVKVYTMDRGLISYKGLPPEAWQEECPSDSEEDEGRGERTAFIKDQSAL

| Sequence | furin cleavage Z-score (7.5 min) | furin cleavage Z-score (15 min) | furin cleavage Z-score (30 min) |
| --- | --- | --- | --- |
| CATTICSGSWAGNASASA [HC1864] | -0.759 (inactive) | -0.615 (inactive) | -0.31 (inactive) |
| CATTPCQGSWAGNASASA [HC79] | -0.663 (inactive) | 0.917 (inactive) | -0.281 (inactive) |
| CAMECCSQHLAGNASASA [HC1720] | 0.573 (inactive) | 0.0768 (inactive) | 0.728 (inactive) |
| CARRPRHAEQAGNASASA [FS-2781] | 4.69 (active) | 5.7 (active) | 4 (active) |
| CARSRRLAEQAGNASASA [FS-1933] | 0.188 (inactive) | 2.91 | 3.14 |
| CARRPRGTMQAGNASASA [FS-1920] | 4.44 (active) | 4.25 (active) | 6.42 (active) |
| CARRPRDDDSAGNASASA [FS-3057] | -0.221 (inactive) | -0.299 (inactive) | -1.38 (inactive) |
| CARRPRLSDRAGNASASA [FS-3059] | -0.769 (inactive) | -0.45 (inactive) | -0.545 (inactive) |
| CAEEMEECSQAGNASASA [HC1792] | 0.0451 (inactive) | -0.543 (inactive) | -0.411 (inactive) |
| CASTKVPAAYAGNASASA [HC779] | -0.328 (inactive) | -0.544 (inactive) | 0.327 (inactive) |
| CAPGALVVGVAGNASASA [HC1105] | -0.0947 (inactive) | 0.679 (inactive) | -0.0726 (inactive) |
| CARKARFIHDAGNASASA [FS-2421] | 2.71 | 4.77 (active) | 7.1 (active) |
| CARKYREVFCAGNASASA [FS-2041] | 0.9 (inactive) | 2.75 | 2.7 |
| CARKARFGSEAGNASASA [FS-2958] | 0.624 (inactive) | 0.0236 (inactive) | 1.04 |
| CARKYRSNKGAGNASASA [FS-2703] | 0.0213 (inactive) | 0.138 (inactive) | 1.58 |
| CADSTVTESDAGNASASA [HC1483] | -0.354 (inactive) | 0.495 (inactive) | 0.157 (inactive) |
| CARKYRFHGGAGNASASA [FS-1734] | 0.847 (inactive) | -1.27 (inactive) | -0.103 (inactive) |
| CARKAREVCDAGNASASA [FS-1900] | 5.27 (active) | 5.4 (active) | 4.27 (active) |
| CARKYRSHHDAGNASASA [FS-2428] | 1.45 | 4.06 (active) | 3.48 |
| CASTPCSADLAGNASASA [HC2551] | 1.45 | 0.00667 (inactive) | 2.02 |
| CANYTFALWRAGNASASA [HC1199] | -0.0905 (inactive) | -0.132 (inactive) | 1.34 |
